Assay outcomes from PubChem BioAssay.
Shown are actives, neighbours in structure and some others; about 13% of the full set was active somewhere.
Pf growth 48h = inhibits P. falciparum growth in the first generation, 48 h. P. falciparum luciferase growth in erythrocytes, 48 h. Potency, µM (doses to about 28.7 µM), usual class: inhibitors. 310,000 tested, 5.9% active. AID 504832
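First compound was added to culture medium, then infected red cells at 0.1% parasitemia and 2% hematocrit (final). After incubation at 37 C under 5% CO2, luciferase detection reagent was dispensed and light output recorded.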
HCV inh = blocks hepatitis C virus; Huh7.5.1 HCVcc-Cre infection, luciferase reporter, 44 h; Potency, µM (highest dose often 41.8 µM), most hits filed as inhibitors; 340,000 tested, 3.4% active
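1,000 cells/well; 4 h culture; + compound; + HCVcc-Cre (~0.5 moi); 44 h; luciferase substrate, RT 15 min; read 15 sec.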
Pf growth 96h = P. falciparum growth inhibition at 96 hours; P. falciparum luciferase reporter growth, 96 h; Potency, µM (doses to about 28.7 µM), hits mostly inhibitors; 320,000 tested, 6.9% active
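Plates of compound plus infected erythrocytes (2% hematocrit, 0.05% parasitemia final) incubate 96 hours, 37 C, 5% CO2. Detection reagent added; reduced luminescence from the parasites' luciferase reporter flags inhibition.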
HCMV antiviral = blocks human cytomegalovirus replication | HFF cells, HCMV-luciferase reporter, 72 h; hits give low values | activity change, negative = inhibition, % at 57.5 µM | 410,000 tested, 4.5% active | AID 1259415; in the data active = activity change below about -60%; inconclusive = no clear call, values can overlap the other calls; inactive = above about -39%
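Cell-based, HFFs, 1000 cells/well, 16 h 37C; cpds in DMSO + HCMV-luc, MOI 1 PFU/cell; 72 h 37C; OneGlo luminescence after 5 min RT; norm. to buffer vs Salinomycin 10uM.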
Hits are given with their value; [ ] = another dose, or the depositor's remark. Unless noted, calls follow the shape of the dose curve; as a rule, active = well fitted inhibition curve with a large enough effect; inconclusive = small, poorly fitted or top-dose-only effect, or another doubt; inactive = no such curve, though single readings can be large or run the other way.

`COc1cccc(CN2CC(C(=O)NCCCc3ccc(C)cc3)CCC2=O)c1` (stereo unspecified) gave Pf growth 48h inactive, HCV inh inactive, Pf growth 96h inactive and HCMV antiviral inactive.
Screening Cc1cccc(CNS(=O)(=O)c2ccc3[nH]c(=O)ccc3c2)c1 returned HCMV antiviral inactive.
COc1ccc(-c2nc(CSc3nncn4c3cc3oc(C)cc34)c(C)o2)cc1 was read as HCMV antiviral inactive.
`OC(COc1ccc(CNCc2cccnc2)cc1)CN1CCc2ccccc2C1` (stereo unspecified) gave Pf growth 48h inconclusive, HCV inh inactive, Pf growth 96h inactive and HCMV antiviral inactive.
Screening O=c1oc2ccc(Br)cc2cc1-c1csc(-c2ccccc2)n1 returned HCMV antiviral inactive.
Screening Cc1ccc(C(=O)N/N=C/c2ccc(-c3ccc(Br)cc3[N+](=O)[O-])o2)o1 returned Pf growth 48h 9.28µM, HCV inh inconclusive, Pf growth 96h inconclusive and HCMV antiviral inactive.
O=C(NCCCN1CCOCC1)Nc1ccc(Cc2ccc(NC(=O)NCCCN3CCOCC3)cc2)cc1 was read as Pf growth 48h 2.6µM, HCV inh inactive, Pf growth 96h 1.7µM and HCMV antiviral inactive.
`COc1ccc(CCNC(=O)c2ccc(Cl)c(S(=O)(=O)N3CCCC3)c2)cc1` gave Pf growth 48h 12µM, HCV inh 11µM, Pf growth 96h 6.6µM and HCMV antiviral -74.
Screening CC(C)c1cc(C(F)(F)F)n2nc(C(=O)Nc3ccc4c(c3)OCO4)cc2n1 returned Pf growth 48h inactive, HCV inh 13µM, Pf growth 96h inactive[5.75 µM] and HCMV antiviral inactive.
`CCC(=O)N1CCc2cc(Br)cc(S(=O)(=O)CCC(=O)NCCOC)c21` gave HCV inh inactive and HCMV antiviral -84.
Screening CCN(CC)CCN1C(=O)c2ccccc2NC1c1cccc(F)c1 (stereo unspecified) returned Pf growth 48h inconclusive, HCV inh inactive and HCMV antiviral inactive.
For O=C1c2oc3ccccc3c(=O)c2C(c2ccccc2F)N1Cc1ccc2c(c1)OCO2 (stereo unspecified) the results were HCMV antiviral inactive.
`O=C1NC(=O)C2C3C=CC(C3)C12` (stereo unspecified) gave Pf growth 48h inactive and Pf growth 96h inactive.
For CCN(C(=O)C1CCN(S(=O)(=O)c2ccc3c(c2)CCCN3C(C)=O)CC1)c1cccc(C)c1 the results were HCMV antiviral inactive.
CCN1CCN(c2cc(C)c3cc(NC(=S)NCCCN4CCc5ccccc5C4)ccc3n2)CC1 was read as Pf growth 48h 7.4µM, HCV inh 8.9µM, Pf growth 96h inconclusive and HCMV antiviral inconclusive.
Screening CCN1CCN(S(=O)(=O)c2ccc(Cl)c(C(=O)Nc3ccccc3N3CCOCC3)c2)CC1 returned Pf growth 48h inconclusive, HCV inh inactive, Pf growth 96h inactive and HCMV antiviral inactive.
`CCN(CC)CCNC(=O)CCc1c(C)nc2c(c(C)nn2-c2ccc(C)cc2)c1C` gave Pf growth 48h inconclusive, HCV inh 3.55µM, Pf growth 96h inconclusive and HCMV antiviral -92.9.
`CC(C)(C)c1ccc(OCC(O)CN(CCO)CC(O)Cn2ccc3ccccc32)cc1` (stereo unspecified) gave Pf growth 48h 11.7µM, HCV inh inconclusive, Pf growth 96h inconclusive and HCMV antiviral inactive.
`CC1CCc2onc(C(=O)N3CCN(c4ccc(Cl)cc4)CC3)c2C1` (stereo unspecified) gave HCMV antiviral -74.1.
Screening CN(C)CC(O)CN1C(=O)NC(C)(C)C1=O (stereo unspecified) returned Pf growth 48h inactive, HCV inh inactive, Pf growth 96h 2.1µM and HCMV antiviral inactive.
For Cc1ccc(S(=O)(=O)N(C)C)cc1NC(=O)COC(=O)/C(=C/c1ccc(F)cc1)c1cccs1 the results were Pf growth 48h inactive, HCV inh 11µM, Pf growth 96h inactive and HCMV antiviral inactive.
`Cc1ccc(NC(=O)c2ccc3nccnc3c2)c(C)c1` gave Pf growth 48h inactive, HCV inh inactive, Pf growth 96h inactive and HCMV antiviral -68.
